The results in this text go back to PubChem BioAssay AID2685 (National Center for Advancing Translational Sciences (NCATS), 2010).

About 2,100 (0.66%) of roughly 320,000 compounds were called active. Roughly 53% stayed inconclusive and do not appear here. Calls follow the shape of the dose curve; as a rule, active = well fitted inhibition curve with a large enough effect in the signal ratio, with a control signal flat (not every such curve was filed as active); inconclusive = small, poorly fitted or top-dose-only effect, or effect the other way, or a change in a side signal; inactive = flat fitted curve, though single readings scatter; the % refers to the signal ratio. For the sample, actives were picked, then their nearest neighbours and some compounds at random.
Potency is read from the fitted curve at half-maximal effect.

The nature of the experiment: qHTS Assay for Lipid Storage Modulators in Drosophila S3 Cells.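 As to cell number change: cells counted by Cell Tracker Red CMTPX staining in the red channel.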 As to lipid storage change, negative = inhibition: % is scaled to controls: 0 for no effect and ±100 for the full control effect. The note with it: BODIPY lipid droplet fluorescence, 18-24 h, cells fed with added oleic acid; cell number change: measured here: cell count max response; series mostly up to 46.1 µM; lipid storage change, negative = inhibition: at the top concentration. The gist of the method:
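Laser-scanning cytometry quantifies lipid droplet accumulation (500–530 nm total intensity; droplet/cell object ratio) in oleic acid-fed (400 uM added) Drosophila S3 cells treated with a concentration series. 20 uM Triacsin C defined 100% inhibition.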
(In qHTS, concentration-response curves come from the screen itself.)
On to `COc1cc(S(=O)(=O)N(Cc2cccnc2)Cc2cccc(OC)c2OC)ccc1-n1cnnn1`, for which the “lipid storage change, negative = inhibition” value was -2.65% (inactive) and the cell number change is -1.62%.

Turning to `Cc1ccc(-c2nc(CN3CCCCC3)cc(CN3CCCCC3)c2O)cc1`, the outcome was inactive and the cell number change is 4.96%.

Consider `Cc1ccc(-c2csc3ncnc(N4CCN(c5ccccc5O)CC4)c23)cc1`, for which the call was inactive and the cell number change is 7.78%.

Take `O=C(COc1ccccc1)NCc1ccccc1`: the call was inactive.

As to `O=C(NCCN1CCOCC1)c1cc2c(=O)n3ccccc3nc2n1Cc1ccccc1`, the result was inactive and the cell number change is 13.8%.

For `COc1ccc(C(=O)CSc2nnc(CNC(=O)c3ccccc3F)n2C)cc1OC`, the “lipid storage change, negative = inhibition” value is -9.91% (inactive) and the cell number change is 0.87%.

On to `CCCC(=O)Nc1ccc(C(=O)N/N=C/c2ccc([N+](=O)[O-])o2)cc1`, for which the Potency is 14.6 µM (active) and the cell number change worked out at -15.2%.

As for `Cc1ccc(NC(=O)CSc2nnc(CNC(=O)c3ccco3)n2C)cc1`, the “lipid storage change, negative = inhibition” value is 18% (inactive).

With `CCC(C)C(NC(=O)c1ccc(Cl)cc1)C(=O)O` (configuration not stated), the “lipid storage change, negative = inhibition” value was 4.26% (inactive) and the cell number change was -1.98%.

Regarding `NC1=NC(=O)/C(=C/c2cccs2)S1`, the “lipid storage change, negative = inhibition” value is 15.7% (inactive) and the cell number change is -5.63%.

`CCOc1cc(/C=N\NC(=O)OC)ccc1OC(=O)c1ccco1`: the “lipid storage change, negative = inhibition” value is 5.55% (inactive) and the cell number change was found to be 10.8%.

As for `CCOc1ccc(/C=N/n2nnnc2N)cc1O`, the “lipid storage change, negative = inhibition” value was -6.33% (inactive) and the cell number change stood at 23.4%.

On to `COc1ccc2oc(=N)c(C(=O)NCc3ccccc3)cc2c1`, for which the compound was called inactive and the cell number change was 8.47%.

Turning to `Cc1cc2c(cc1S(=O)(=O)N1CCN(c3ccccc3)CC1)OCCN2C`, the “lipid storage change, negative = inhibition” value was 25.3% (inactive) and the cell number change came out at -3.46%.

Turning to `COc1ccc(CN2CC(C(=O)NCC3CCCO3)CC2=O)cc1` (configuration not stated), the “lipid storage change, negative = inhibition” value was 0.667% (inactive) and the cell number change was 14%.

As to `COc1ccccc1CCC(=O)OC(C)C(=O)Nc1c(C)n(C)n(-c2ccccc2)c1=O` (configuration not stated), the “lipid storage change, negative = inhibition” value is -5.33% (inactive).

Turning to `Cc1cccc2sc(NC(=O)C3CSC4(C)CCC(=O)N34)nc12` (configuration not stated), the “lipid storage change, negative = inhibition” value was -1.42% (inactive) and the cell number change was 14.2%.

On to `COc1ccccc1C(=O)Nc1nnc(SCC(=O)NCc2ccco2)s1`, for which the Potency was 20.6 µM (active) and the cell number change was -7.8%.

In the case of `CC(C)(Oc1ccc(CCNC(=O)c2ccc(-c3ccccc3)o2)cc1)C(=O)O`, the “lipid storage change, negative = inhibition” value is -18.4% (inactive) and the cell number change worked out at 7.48%.

For `COc1cccc(-c2cccc(NC(=O)C3CCN(Cc4ccc(CO)o4)CC3)c2)c1`, the “lipid storage change, negative = inhibition” value is -3.31% (inactive) and the cell number change amounted to -8.92%.

`CCc1nn(CCCC(=O)N2CCC(C)CC2)c(=O)c2cc3occc3n12`: the Potency was 4.11 µM (active).

Take `COc1ccc(CN2CC(=O)N(c3ccc(C)cc3C)C2=S)cc1OC`: the call was inactive and the cell number change was 8.06%.

Turning to `Cc1c(C)c2ccc(OC(C)C(=O)N3C[C@H]4C[C@@H](C3)c3cccc(=O)n3C4)c(C)c2oc1=O` (some centres not stated), the “lipid storage change, negative = inhibition” value is -2.98% (inactive) and the cell number change was 10.4%.

As to `COc1ccccc1NC(=O)NCCN1CCCCC1`, the “lipid storage change, negative = inhibition” value is -2.26% (inactive) and the cell number change came to 6.08%.

In the case of `COc1ccc(C2CC(c3ccccc3)=NN2C(=O)CSc2ncccn2)cc1` (configuration not stated), the Potency is 18.4 µM (active) and the cell number change is -10.6%.

On to `O=C(CCNS(=O)(=O)c1ccccc1F)N1CCN(Cc2ccccc2)CC1`, for which the compound was classed as inactive.

On to `S=C(NCc1cccc(Cl)c1)NCc1ccco1`, for which the “lipid storage change, negative = inhibition” value was -19.9% (inactive) and the cell number change came to 29.3%.

For `CCN(CC)CCNC(=O)CCc1n[nH]c(=O)c2ccccc12`, the “lipid storage change, negative = inhibition” value is -5.8% (inactive) and the cell number change is -11.1%.

On to `COc1cccc(OC)c1C(=O)NC(C)c1ccccc1` (configuration not stated), for which the “lipid storage change, negative = inhibition” value was 2.45% (inactive) and the cell number change was 0.137%.

As to `CC(=O)Nc1ccc(-n2c(C)nc(=O)c(-c3ccccc3)c2C)cc1`, the Potency is 13 µM (active) and the cell number change was 13.2%.

Consider `Cc1ccc(CSc2nsc(C)c2C#N)cc1`, for which the call was inactive and the cell number change was 8.89%.

For `COC(=O)CCCC1=CC2=CC(=O)C(C)(OC(=O)c3cccs3)C(=O)C2=CN1c1ccc(OC)cc1` (configuration not stated), the “lipid storage change, negative = inhibition” value was 5.26% (inactive).

Turning to `O=C(NC1CC2CCCC(C1)N2C(=S)NCCc1ccccc1)C1CC1` (configuration not stated), the “lipid storage change, negative = inhibition” value was -39.3% (inactive) and the cell number change turned out to be -26.1%.

Regarding `Cc1ccc(-n2nc3c(c2NC(=O)CC(C)C)CS(=O)C3)cc1` (configuration not stated), the “lipid storage change, negative = inhibition” value was 12.5% (inactive) and the cell number change was -3.89%.

On to `COc1ccc(-c2cc(C(=O)O)[nH]n2)cc1OC`, for which the Potency is 18.4 µM (active) and the cell number change was determined as -22.4%.

`COc1ccc(-c2csc3ncn(-c4ccccc4)c(=O)c23)cc1OC`: the “lipid storage change, negative = inhibition” value was 1.51% (inactive) and the cell number change is -7.4%.

Turning to `O=C(N/N=C/c1sc(N2CCOCC2)nc1-c1ccccc1)c1cccc(S(=O)(=O)N2CCCC2)c1`, the “lipid storage change, negative = inhibition” value is 27.6% (inactive) and the cell number change was 111%.

In the case of `O=C(C1=C(O)C(=O)N(CC2CCCO2)C1c1ccccc1Cl)c1ccco1` (configuration not stated), the Potency is 6.51 µM (active) and the cell number change is -3.95%.

On to `Cc1ccc(S(=O)(=O)NCc2ccccc2)cc1C(=O)N(C)CC(=O)Nc1c(Cl)cccc1Cl`, for which the result was inactive.

Take `N#Cc1c(-c2ccco2)cc(-c2ccccc2)[nH]c1=O`: the “lipid storage change, negative = inhibition” value was 15.9% (inactive).

Consider `Cc1cc(C)c2[nH]c3nc(SCC(=O)O)nnc3c2c1`, for which the call was inactive and the cell number change was 15.4%.

Turning to `COc1ccc(N(CC(=O)Nc2ccc(C)c(C)c2)S(=O)(=O)c2c(C)n[nH]c2C)cc1`, the “lipid storage change, negative = inhibition” value was 28.1% (inactive) and the cell number change is 4.08%.

On to `C=CCn1c(=S)[nH]c2scc(-c3ccco3)c2c1=O`, for which the “lipid storage change, negative = inhibition” value is 1.25% (inactive) and the cell number change was 8.4%.

Turning to `COc1ccc(-c2cc(CCCC(=O)NCCc3cc(OC)ccc3OC)no2)cc1`, the “lipid storage change, negative = inhibition” value is -25.3% (inactive) and the cell number change is 4.57%.

On to `COc1ccc(OC)c(-c2csc(NC(=O)C3CSC4(C)CCC(=O)N34)n2)c1` (configuration not stated), for which the “lipid storage change, negative = inhibition” value was 24.3% (inactive).

Turning to `Cc1cc(C)nc(OC(C(=O)O)C(OCC(C)C)(c2ccccc2)c2ccccc2)n1` (configuration not stated), the Potency is 29.1 µM (active) and the cell number change is -23.5%.

With `O=C(O)c1ccc(-c2nc(-c3ccc(Cl)c(Cl)c3)cs2)cc1`, the call was inactive and the cell number change is 6.89%.

Turning to `O=C(Nc1cccc2ncccc12)c1ccc(-c2ccc(Br)cc2)o1`, the “lipid storage change, negative = inhibition” value is -6.65% (inactive) and the cell number change was -12.1%.
